# Measured values: paper PMC4336329 (PLoS ONE, 2015)
# About 14,000 (4.5%) of roughly 310,000 compounds showed an effect of 50% or more. Effects have a minus sign here. For the sample, strong results were picked, then their nearest neighbours and some compounds at random.
# Molecular target: human ether-à-go-go-related gene (hERG) potassium channel (human, UniProt Q12809)
# Experiment: primary screen, population patch clamp on CHO cells stably expressing hERG; higher = less effect of the substance
# 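Note: peak tail current of the secondary pulse compared with the same well before compound.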
# human ether-à-go-go-related gene (hERG) potassium channel, sequence (Q12809 whole entry, looked up): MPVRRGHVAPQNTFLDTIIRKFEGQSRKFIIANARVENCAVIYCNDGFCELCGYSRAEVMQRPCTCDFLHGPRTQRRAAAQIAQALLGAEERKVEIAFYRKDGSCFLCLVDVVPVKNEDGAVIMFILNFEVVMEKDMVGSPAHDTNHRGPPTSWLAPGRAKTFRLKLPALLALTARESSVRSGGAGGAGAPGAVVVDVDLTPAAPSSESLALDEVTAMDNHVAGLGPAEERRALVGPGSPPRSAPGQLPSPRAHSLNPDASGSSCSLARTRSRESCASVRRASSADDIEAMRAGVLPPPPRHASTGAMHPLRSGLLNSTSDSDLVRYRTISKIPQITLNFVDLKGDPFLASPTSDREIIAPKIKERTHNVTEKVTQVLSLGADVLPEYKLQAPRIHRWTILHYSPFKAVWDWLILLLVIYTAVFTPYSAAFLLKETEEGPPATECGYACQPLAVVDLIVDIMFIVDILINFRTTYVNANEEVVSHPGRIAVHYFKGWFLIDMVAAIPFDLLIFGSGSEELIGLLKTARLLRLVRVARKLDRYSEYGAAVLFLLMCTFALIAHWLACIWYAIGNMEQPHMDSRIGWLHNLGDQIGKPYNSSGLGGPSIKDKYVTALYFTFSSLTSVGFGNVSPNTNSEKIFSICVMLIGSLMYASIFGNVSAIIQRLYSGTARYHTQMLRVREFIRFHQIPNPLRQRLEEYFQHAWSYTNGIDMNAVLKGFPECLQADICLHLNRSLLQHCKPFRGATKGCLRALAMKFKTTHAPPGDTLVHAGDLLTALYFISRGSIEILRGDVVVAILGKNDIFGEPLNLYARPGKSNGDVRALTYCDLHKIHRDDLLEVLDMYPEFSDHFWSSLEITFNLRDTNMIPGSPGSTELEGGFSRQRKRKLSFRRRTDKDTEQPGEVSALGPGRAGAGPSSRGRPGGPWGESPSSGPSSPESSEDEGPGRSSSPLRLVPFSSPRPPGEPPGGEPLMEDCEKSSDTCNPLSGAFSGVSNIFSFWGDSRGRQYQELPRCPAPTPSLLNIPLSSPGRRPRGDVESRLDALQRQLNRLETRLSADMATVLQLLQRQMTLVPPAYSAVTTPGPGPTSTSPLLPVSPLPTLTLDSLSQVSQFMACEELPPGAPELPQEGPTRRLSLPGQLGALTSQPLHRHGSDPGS
row,SMILES,"hERG current change (%, negative = inhibition) at 10uM"
1,Cc1ccc(SCc2nc3ncccn3c2Br)cc1,-68%
2,O=C(c1cc(COc2c(F)cccc2F)on1)N1CCN(C2CCCCC2)C(=O)C1,-17.5%
3,CN(Cc1nc2ccccc2s1)C(=O)c1ccc(F)cc1,-61%
4,COc1ccc(C2=CC(c3ccc(Cl)cc3)n3cnnc3N2)cc1OC (centres unmarked),-52%
5,COc1cc(Nc2nc(SCC#N)nc3ccccc23)cc(OC)c1OC,-32%
6,O=C(OCC#CCSc1nnc(-c2cccc3ccccc23)o1)c1ccco1,-2.9%
7,COCCN(CCOC)c1nc(-c2ccc(Cl)cc2)nc2ccccc12,-5.82%
8,COc1cccc(NC(=O)N2CCN(c3cccc(C)c3)C(C)C2)c1 (centres unmarked),-16%
9,CCOC(=O)C1(Cc2ccc(OC)cc2)CCN(C(=O)c2csc(C)n2)CC1,2.99%
10,O=C(COC(=O)c1ccccc1O)Nc1ccc(OC(F)F)cc1,2.74%
11,O=C(OCC(=O)N1CCN(C(=O)c2ccco2)CC1)c1cn(-c2ccccc2)nc1-c1ccccc1,-67%
12,COc1ccc(C(=O)N/C(=C/c2cccs2)C(=O)NC(C)(C)C)cc1OC,5.42%
13,Cc1ccc(CC(=O)Nc2ccc([N+](=O)[O-])cc2C)cc1,0.803%
14,CCn1cc(C(=O)N2CCN(c3ccc(OC)cc3)CC2)c2cc(OC)c(OC)cc2c1=O,-33.8%
15,Cc1cc(C(=O)COC(=O)CC2Sc3ccccc3NC2=O)c(C)n1-c1ccccc1 (centres unmarked),28%
16,O=C1[C@@H]2Cc3c([nH]c4ccccc34)C(c3ccc([N+](=O)[O-])cc3)N2C(=O)CN1C1CC1 (some centres unmarked),-25.2%
17,CCC(=O)N(CCc1ccccc1C)Cc1cc2cc3c(cc2[nH]c1=O)OCO3,-3.05%
18,O=C(N/N=C\c1cn[nH]c1-c1ccccc1)c1cccnc1,-1.27%
19,CCN(CC)C(=O)c1ccc(CS(=O)(=O)c2ccc(OC)cc2)o1,-0.122%
20,O=S(=O)(c1ccc(F)cc1)N1CCN(CCc2ccccc2)CC1,-8.48%
21,COc1ccc(NC(=S)N(CCCN2CCN(C)CC2)Cc2cccs2)cc1,-53.4%
22,O=C(N/N=C/c1ccc(-c2cccc([N+](=O)[O-])c2)o1)c1ccc([N+](=O)[O-])cc1,-40%

row,SMILES,"hERG current change (%, negative = inhibition) at 10uM"
1,CCOCCCNCc1ccc(OCc2ccc(F)cc2)c(OC)c1.Cl,-33.6%
2,COc1ccc(CN2CCC(n3nccc3NC(=O)C3CCCC3)CC2)c(OC)c1,-73.2%
3,COc1ccccc1NC(=O)C(C)OC(=O)Cc1n[nH]c(=O)c2ccccc12 (centres unmarked),9.99%
4,COc1ccc(OC)c(/C=C/C(=O)OCC(=O)Nc2ccc3c(c2)OCCO3)c1,15.9%
5,CN(c1ccc(OCC(=O)NC2CCCC2)cc1)S(=O)(=O)c1cccs1,-80.6%
6,Cc1ccc(SCC(=O)NC(C)(C)C)cc1,-8.22%
7,CCCc1cnc(NCCNCC(O)COc2ccc(Cl)c(Cl)c2)nc1 (centres unmarked),-71.2%
8,O=C(c1c[nH]c2ccccc12)C(O)C(c1ccccc1)N1CCOCC1 (centres unmarked),-0.703%
9,Cc1cccc(NS(=O)(=O)c2nnc(NC(=O)c3cccc(C)c3)s2)c1,2.44%
10,Cc1c(NC(=O)Cn2cc([N+](=O)[O-])cn2)c(=O)n(-c2ccccc2)n1C,11.7%
11,CCN(CC)C(=O)C1CCCN(C/C(C)=C/c2ccccc2)C1 (centres unmarked),-30.7%
12,CCn1nnnc1NCc1ccc(N2CCCC2)cc1,3.6%
13,CC(C)Cn1c(N)c(C(=O)COC(=O)c2ccc(O)cc2)c(=O)n(C)c1=O,-10.6%
14,C/C(=N/NC(N)=S)c1cc2ccc(O)cc2oc1=O,21.7%
15,CCn1c(SCc2cc(=O)[nH]c3ccccc23)nnc1C1CC1,8.48%
16,CC(C)N1CCc2c(sc(NC(=O)Cc3ccccc3)c2C(N)=O)C1.Cl,-11.5%
17,COCCN1C(=O)C(=O)/C(=C(/O)c2ccc(S(=O)(=O)N3CCOCC3)cc2)C1c1ccc(O)cc1 (centres unmarked),3.78%
18,COc1ccc(CN2CCC(C(=O)c3cccc(Cl)c3)CC2)cc1,-78.7%
19,COc1cc(C)c(CN2CCC(Cc3ccccc3)CC2)cc1C,-45.3%
20,CCO.Cc1nn(-c2ccccn2)c2c1C(c1ccsc1)C1=C(CCCC1=O)N2 (centres unmarked),-16.1%
21,O=C(N/N=C/c1cccnc1)c1ccc(CN2c3cccc4cccc(c34)S2(=O)=O)cc1,5.22%
22,COc1ccc(C2CC(=O)N(c3ccccc3)C3=C2C(=O)CCC3)cc1 (centres unmarked),13.1%

row,SMILES,"hERG current change (%, negative = inhibition) at 10uM"
1,Cn1c(=O)c([N+](=O)[O-])c(NCC(O)c2ccccc2)c2ccccc21 (centres unmarked),-2.03%
2,CS(=O)(=O)N1CCN(C(=O)c2csc3ccccc23)CC1,2.35%
3,O=C(CN1CCN(S(=O)(=O)c2ccccc2)CC1)Nc1ccc(Cl)cn1,-29.5%
4,C=CCn1c(COc2ccc(OC)cc2)nc2ccccc21,-79.8%
5,O=c1cc(CCl)[nH]c2nc3ccccc3n12,-6.02%
6,COc1cccc(-c2nc(CS(=O)(=O)CC(=O)NCCC(C)C)c(C)o2)c1,-10.7%
7,C=CCn1c(SCC(=O)Nc2ccc(C(=O)OCC)cc2)nnc1-c1cccs1,16.7%
8,C=CCn1cccc(C(=O)Nc2ccc(SC)cc2)c1=O,-15%
9,CCCNC(=O)CCc1c(C)nc2c(c(C)nn2-c2ccc(C)cc2)c1C,-0.266%
10,COc1ccc2cc(C(=O)C3CCCN(Cc4cnc(N5CCOCC5)s4)C3)ccc2c1 (centres unmarked),14.6%
11,CCN(CC)C(=O)/C(=C/c1cccc([N+](=O)[O-])c1)NC(=O)c1ccco1,-25.8%
12,Cc1ccc(-c2nn3c(C)nnc3s2)cc1NC(=O)COc1ccc(Cl)cc1,-70.6%
13,Cc1nc2ccccc2c(=O)n1C1CCCCCC1,-7.64%
14,COc1ccc(CNC(=O)C(C)Sc2nc3ccccc3c(=O)n2CCCN2CCOCC2)cc1 (centres unmarked),-84.9%
15,Cc1cc(-c2ccc(C)c(S(=O)(=O)N3CCN(c4ccc([N+](=O)[O-])cc4)CC3)c2)on1,-67.8%
16,CCNC(=O)/C(=C\C=C\c1ccccc1)NC(=O)c1ccc(Br)o1,-18.2%
17,OCCN1CCN(Cc2cc(Br)cc(Br)c2O)CC1,-60.8%
18,COCC1CCN(C(=O)c2cc(COc3ccc(F)cc3F)on2)C1 (centres unmarked),-13.2%
19,COC(=O)c1cccc(NC(=O)CCNC(=O)c2ccco2)c1,18.8%
20,COc1cc(CNCC(C)C)c(Br)cc1OCC(=O)NCc1ccccc1,-10.7%
21,O=C(Nc1ccc2c(c1)OCO2)C(=O)c1c[nH]c2ccccc12,22.3%
22,O=C(Nc1ccccc1)C12CC3CC(C1)CC(n1cnc([N+](=O)[O-])n1)(C3)C2,-59.6%

row,SMILES,"hERG current change (%, negative = inhibition) at 10uM"
1,COc1ccc2[nH]c(=O)c(CN(c3ccccc3)S(=O)(=O)c3ccccc3)cc2c1,11.2%
2,COc1ccc(C(CNC(=O)c2ccccc2C)N2CCCC2)cc1 (centres unmarked),-16.2%
3,O=C(N[C@@H](Cc1ccccc1)C(=O)OCC(=O)N1CCOCC1)c1cccs1,-9.98%
4,CCCn1c(NC(=O)C2CCN(S(=O)(=O)c3cccs3)CC2)nc2ccccc21,-68.8%
5,Cc1cccc(N2CCN(C(=O)CSCc3c(C)noc3C)CC2)c1C,-14.9%
6,c1ccc(N2CCN(c3ncnc4scc(-c5cccs5)c34)CC2)cc1,9.87%
7,O=C(NCCN1CCOCC1)C(=O)NCc1ccco1,19.5%
8,CCOC(=O)C1CCN(C(=S)Nc2cc(OC)c(OC)cc2C(=O)OC)CC1,-10.9%
9,CC(Nc1ccccc1)c1cccnc1 (centres unmarked),-49.1%
10,O=C(O)c1ccc(NCc2nc3ccccc3n2Cc2ccccc2)cc1,-4.61%
11,COc1ccc(N2CCC(CNC(=S)Nc3c(C)cccc3C)C2)cc1 (centres unmarked),-4.72%
12,Clc1cccc(CSc2nnc(-c3ccccn3)n2Cc2ccco2)c1,-35.7%
13,COc1cc(OC)c(NC(=O)CS(=O)(=O)Cc2nc(-c3ccc(C)cc3)oc2C)cc1Cl,11.5%
14,Cc1cccc(N2CCN(C(=O)Cn3nc(C)n4cccc4c3=O)CC2C)c1 (centres unmarked),1.19%
15,O=C(c1cccs1)N(Cc1cc2ccccc2[nH]c1=O)c1ccccc1,-11.8%
16,Cc1nn(C(C)C(=O)NCCCc2ccccc2)c(=O)c2nn(-c3ccccc3)c(C)c12 (centres unmarked),-20%
17,COc1ccc(N/C=C/C(=O)c2ccc(Cl)cc2)cc1,-13.7%
18,Cc1ccc(Cn2c(SC3CCOC3=O)nc3ccccc3c2=O)cc1 (centres unmarked),-42.9%
19,CN1CCN(C(=O)c2c(NC(=O)c3ccco3)sc3c2CCC(C(C)(C)C)C3)CC1 (centres unmarked),-69.5%
20,COc1cccc(C(=O)NCc2nnc(SCC(=O)Nc3nccs3)n2-c2cccc(C)c2)c1,-18.3%
